This excerpt belongs to a sample that is enriched for the strongest signals.
Legend:
Assay in all cases: glycan array binding signal (z-score within array); higher = stronger binding
Details in all cases: glycan notation: IUPAC condensed, linker removed
[1] = target: Glc(a1-4)Glc
Method in brief: (§1)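 Arrays were curated from the Consortium for Functional Glycomics database, 3228 in total, and kept only where the protein sequence was available. Binding is expressed as a within-array Z-score. This score was averaged across arrays of the same protein sequence at different concentrations or buffers and across linkers, and negative values can be read as non-binding.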

[2] = target: Glc(b1-4)Glc
Method in brief: as §1

[3] = target: GlcA(b1-6)Gal
Method in brief: as §1

[4] = target: GlcA3S(b1-3)Gal(b1-4)GlcNAc(b1-2)Man
Method in brief: as §1

[5] = target: GlcNAc(b1-2)Man(a1-3)[GlcNAc(b1-4)][GlcNAc(b1-2)Man(a1-6)]Man(b1-4)GlcNAc(b1-4)[Fuc(a1-6)]GlcNAc
Method in brief: as §1

[6] = target: GlcNAc(b1-3)Gal(b1-4)GlcNAc(b1-3)Gal(b1-4)GlcNAc
Method in brief: as §1

[7] = target: GlcNAc(b1-3)Gal(b1-4)GlcNAc(b1-3)Gal(b1-4)GlcNAc(b1-2)Man(a1-3)[GlcNAc(b1-3)Gal(b1-4)GlcNAc(b1-3)Gal(b1-4)GlcNAc(b1-2)Man(a1-6)]Man(b1-4)GlcNAc(b1-4)[Fuc(a1-6)]GlcNAc
Method in brief: as §1

[8] = target: GlcNAc(b1-3)Gal(b1-4)GlcNAc(b1-3)Gal(b1-4)GlcNAc(b1-3)Gal(b1-4)GlcNAc(b1-2)Man(a1-3)[GlcNAc(b1-3)Gal(b1-4)GlcNAc(b1-3)Gal(b1-4)GlcNAc(b1-3)Gal(b1-4)GlcNAc(b1-2)Man(a1-6)]Man(b1-4)GlcNAc(b1-4)GlcNAc
Method in brief: as §1

[9] = target: GlcNAc(b1-3)Gal(b1-4)GlcNAc(b1-3)Gal(b1-4)GlcNAc(b1-3)Gal(b1-4)GlcNAc(b1-3)Gal(b1-4)GlcNAc(b1-2)Man(a1-3)[GlcNAc(b1-3)Gal(b1-4)GlcNAc(b1-3)Gal(b1-4)GlcNAc(b1-3)Gal(b1-4)GlcNAc(b1-3)Gal(b1-4)GlcNAc(b1-2)Man(a1-6)]Man(b1-4)GlcNAc(b1-4)GlcNAc
Method in brief: as §1

[10] = target: GlcNAc(b1-4)GlcNAc(b1-4)GlcNAc(b1-4)GlcNAc(b1-4)GlcNAc
Method in brief: as §1

[11] = target: Man(a1-6)Man
Method in brief: as §1

[12] = target: Neu5Ac(a2-3)Gal(b1-3)GlcNAc
Method in brief: as §1

[13] = target: Neu5Ac(a2-3)Gal(b1-4)GlcNAc(b1-2)Man
Method in brief: as §1

[14] = target: Neu5Ac(a2-3)Gal(b1-4)GlcNAc(b1-3)Gal(b1-4)GlcNAc(b1-2)Man(a1-3)[Neu5Ac(a2-3)Gal(b1-4)GlcNAc(b1-3)Gal(b1-4)GlcNAc(b1-2)Man(a1-6)]Man(b1-4)GlcNAc(b1-4)GlcNAc
Method in brief: as §1

[15] = target: Neu5Ac(a2-3)Gal(b1-4)GlcNAc(b1-3)Gal(b1-4)GlcNAc(b1-3)[Neu5Ac(a2-3)Gal(b1-4)GlcNAc(b1-3)Gal(b1-4)GlcNAc(b1-6)]GalNAc
Method in brief: as §1

[16] = target: Neu5Ac(a2-3)Gal(b1-4)[Fuc(a1-3)]GlcNAc(b1-2)Man
Method in brief: as §1

[17] = target: Neu5Ac(a2-3)Gal(b1-4)[Fuc(a1-3)]GlcNAc(b1-6)[Neu5Ac(a2-3)Gal(b1-3)]GalNAc
Method in brief: as §1

[18] = target: Neu5Ac(a2-3)Gal6S(b1-4)GlcNAc
Method in brief: as §1

[19] = target: Neu5Ac(a2-3)GalNAc
Method in brief: as §1

[20] = target: Neu5Ac(a2-3)[Neu5Ac(a2-6)]GalNAc
Method in brief: as §1

[21] = target: Neu5Ac(a2-6)Gal(b1-4)GlcNAc(b1-2)Man
Method in brief: as §1

[22] = target: Neu5Ac(a2-6)Gal(b1-4)GlcNAc(b1-2)Man(a1-3)[Gal(b1-4)GlcNAc(b1-2)Man(a1-6)]Man(b1-4)GlcNAc(b1-4)GlcNAc
Method in brief: as §1

[23] = target: Neu5Ac(a2-6)Gal(b1-4)GlcNAc(b1-3)Gal(b1-4)[Fuc(a1-3)]GlcNAc(b1-3)Gal(b1-4)[Fuc(a1-3)]GlcNAc
Method in brief: as §1

[24] = target: Neu5Ac(a2-6)GalNAc(b1-4)GlcNAc6S
Method in brief: as §1

[25] = target: Neu5Ac(a2-8)Neu5Ac(a2-8)Neu5Ac(a2-8)Neu5Ac(a2-3)[GalNAc(b1-4)]Gal(b1-4)Glc
Method in brief: as §1

[26] = target: Neu5Gc(a2-3)Gal(b1-3)GlcNAc
Method in brief: as §1

[27] = target: Neu5Gc(a2-3)Gal(b1-4)GlcNAc
Method in brief: as §1

[28] = target: Neu5Gc(a2-3)Gal(b1-4)GlcNAc(b1-3)Gal(b1-4)GlcNAc(b1-2)Man(a1-3)[Neu5Gc(a2-3)Gal(b1-4)GlcNAc(b1-3)Gal(b1-4)GlcNAc(b1-2)Man(a1-6)]Man(b1-4)GlcNAc(b1-4)GlcNAc
Method in brief: as §1

B1: Nc3LysM-2 (protein)
chain: AHVLQARQSVSCDFATAANTGDTCASFAAAWGITEAAFAKLNPGVSCPGNLIAGSEYCVIGTVSTGAPTTTKAATTSTTPPTTTTTTKATTLSTSTTSVSPTGPSPQMPSITSTCNKFYQVQSGDGCWSIEQAQGVSASDFMAWNKAVDAQCDNLWLGYYVCVGVKGGSSPPPTTTTKPASSSAPTPQMPNTVSNCKKFHKVVSGDGCWAIEQAAGISASDFAKWNPYVDAACDNLWLGYYVCIGV
[1]
  glycan array binding signal (z-score): -0.04
[2]
  glycan array binding signal (z-score): -1.11
[3]
  glycan array binding signal (z-score): 2.36
[4]
  glycan array binding signal (z-score): 0.714
[5]
  glycan array binding signal (z-score): -0.543
[6]
  glycan array binding signal (z-score): 0.247
[7]
  glycan array binding signal (z-score): 3.4
[8]
  glycan array binding signal (z-score): -0.959
[9]
  glycan array binding signal (z-score): -0.307
[10]
  glycan array binding signal (z-score): 3.61
[11]
  glycan array binding signal (z-score): 0.852
[12]
  glycan array binding signal (z-score): 0.767
[13]
  glycan array binding signal (z-score): 0.06
[14]
  glycan array binding signal (z-score): 4.26
[15]
  glycan array binding signal (z-score): -0.674
[16]
  glycan array binding signal (z-score): -0.075
[17]
  glycan array binding signal (z-score): 2.08
[18]
  glycan array binding signal (z-score): -0.155
[19]
  glycan array binding signal (z-score): -1.24
[20]
  glycan array binding signal (z-score): 0.668
[21]
  glycan array binding signal (z-score): 0.422
[22]
  glycan array binding signal (z-score): -0.256
[23]
  glycan array binding signal (z-score): 0.118
[24]
  glycan array binding signal (z-score): -2.04
[25]
  glycan array binding signal (z-score): 0.938
[26]
  glycan array binding signal (z-score): 0.959
[27]
  glycan array binding signal (z-score): -0.122
[28]
  glycan array binding signal (z-score): -0.459
